Broadly, the AC50 is the midpoint of the concentration-response curve, whichever way the signal moves.

These results are taken from PubChem BioAssay (EPA / NIEHS).

Several values for one entry are separate records, joined by “and”; a condition that tells them apart may be missing. Equal entries are not always repeated. Results filed as inconclusive are left out. Where a structure was tested more than once in an assay, its records may differ in their call. Activity calls are given as the source filed them. How the source made its calls, unless noted: active means hit-call score of the fitted dose curve at least 0.9, where 1 is the maximum; inactive means score below 0.9.

Assay [1] in a line: CCTE_Simmons_MITO_max_resp_rate: CCTE's HepG2 Seahorse XF Respirometric Screening Assay at Maximal Respiratory State [uncoupled], Simmons Lab (AID 2284002). Particulars: actives raise or lower the signal. The gist of the method:
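HepG2 oxygen consumption measured on Seahorse XF after FCCP uncoupling, following test compound injection; 7 concentrations from 125 nM to 100 uM final. Readings every 6 min over 72 min, three biological replicates; bidirectional fit versus DMSO.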

A short description of assay [2]: CCTE_Simmons_MITO_inhib_resp_rate: CCTE's HepG2 Seahorse XF Respirometric Screening Assay at Inhibited Respiratory State [full ETC block], Simmons Lab (AID 2284006). Particulars: actives raise or lower the signal. An outline of the steps:
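Compound injected onto HepG2 cells (125 nM–100 uM final, 7 points); FCCP then rotenone/antimycin A added. Oxygen consumption read every 6 min (3 min mix, 3 min measure) for 72 min. Inhibited-state OCR fitted against DMSO.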

Assay [3] in a line: CCTE_Shafer_MEA_acute_spike_number: CCTE's Neural Acute Assay for Total Number of Spikes, Shafer Lab (AID 2284008).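 On AC50: curve fitted for decrease in spike count so AC50 reflects inhibitors.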 The gist of the method:
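Rat primary cortical neurons on 48-well MEA plates, DIV 13 or 15, at 37 C. 40 min baseline then 40 min with compound (0.03-40 uM); spikes detected at 8x rms noise, expressed as percent change from baseline.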

The nature of assay [4]: CCTE_Shafer_MEA_acute_firing_rate_mean: CCTE's Neural Acute Assay for Mean Firing Rate, Shafer Lab (AID 2284009).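 Further: analyzed for loss of signal so actives lower firing rate relative to DMSO.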 The gist of the method: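 Percent change in well-mean firing rate was derived from extracellular spikes detected at 8x rms noise (300-5000 Hz band-pass) before and after a 40-min compound exposure. Cultures were primary rat cortical neurons, tested at 0.03-40 uM.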

A short description of assay [5]: CCTE_Harrill_HTTr_Viability_MCF7: CCTE's 6-hour Cell Viability Assessment for the High-Throughput Transcriptomics (HTTr) Platform, in MCF-7 cells cultured in DMEM + 10% fetal bovine serum, Harrill Lab (AID 2284010). The gist of the method:
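Cells were dosed with chemicals in an eight-point dilution series, imaged 6 hours later for propidium iodide uptake, and the endpoint was analyzed by bidirectional fitting against DMSO as negative control.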

The nature of assay [6]: CCTE_Harrill_HTTr_Apoptosis_MCF7: CCTE's 6-hour Apoptosis Assessment for the High-Throughput Transcriptomics (HTTr) Platform, in MCF-7 cells cultured in DMEM + 10% fetal bovine serum, Harrill Lab (AID 2284011). The gist of the method:
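MCF-7 cells in DMEM + 10% FBS exposed 6 h to chemicals over an eight-point dilution series. Caspase-3/7 activation imaged by high-content CellEvent Green staining; fitted bidirectionally versus DMSO.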

Assay [7] can be described thus: CCTE_Shafer_MEA_acute_burst_number: CCTE's Neural Acute Assay for Single-Electrode Bursts, Shafer Lab (AID 2284013). An outline of the steps:
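Spontaneous network activity of primary rat cortical neurons was recorded extracellularly on microelectrode arrays at 37 C, with 40-min periods before and during exposure to 0.03-40 uM compound on DIV 13 or 15.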

The nature of assay [8]: CCTE_Shafer_MEA_acute_burst_duration_mean: CCTE's Neural Acute Assay for Mean Burst Duration, Shafer Lab (AID 2284014).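 Further: hits are decreases in mean burst duration relative to DMSO controls.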 The gist of the method: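 Read-out is the per-well percent change in mean burst duration (first to last spike within a single-electrode burst) between 40-min recordings before and after compound. Cultures were primary rat cortical neurons on MEAs, dosed at 0.03-40 uM on DIV 13 or 15.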

Assay [9] in a line: CCTE_Shafer_MEA_acute_per_burst_spike_number_mean: CCTE's Neural Acute Assay for Average Number of Spikes Per Burst, Shafer Lab (AID 2284015).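 Further: hits are decreases in mean spikes per burst versus baseline.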 The gist of the method: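 Rat primary cortical neurons on 48-well MEAs (DIV 13 or 15) were treated with 0.03-40 uM compound at 37 C. Mean spikes per burst over 40 min were recorded before and after exposure and expressed as percent change from baseline, relative to DMSO.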

A short description of assay [10]: CCTE_Shafer_MEA_acute_interburst_interval_mean: CCTE's Neural Acute Assay for Mean Interburst Interval, Shafer Lab (AID 2284016).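 Further: percent change of mean interburst interval versus each well's own pre-dose baseline; curves fitted for decrease in interburst interval relative to DMSO.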 The gist of the method:
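Rat primary cortical neurons on 48-well MEAs at DIV 13 or 15 were exposed acutely to 0.03-40 uM. Spikes detected at 8x rms noise, 37 C. Mean interburst interval from 40 min recordings expressed as percent change from 40 min pre-treatment baseline.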

Assay [11] in a line: CCTE_Shafer_MEA_acute_burst_percentage_mean: CCTE's Neural Acute Assay for Percentage of Spikes in a Burst, Shafer Lab (AID 2284017).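 Further: curve fitted for loss of signal so potency reflects decreased burst percentage.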 The gist of the method:
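Primary rat cortical neurons on 48-well MEA plates, treated on DIV 13 or 15 at 0.03-40 uM. Spikes detected at 8x rms noise at 37C; percent change from 40-min baseline to 40-min post-dose recording, fitted versus DMSO.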

Assay [12] can be described thus: CCTE_Shafer_MEA_acute_burst_percentage_std: CCTE's Neural Acute Assay for Standard Deviation of Burst Percentage, Shafer Lab (AID 2284018).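 Further: fitted in the negative direction so actives lower burst percentage SD.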 An outline of the steps:
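Value is percent change from baseline in the across-electrode SD of spikes-in-bursts percentage, wells with >/= 10 active electrodes. Acute 40-min exposure to 0.03-40 uM on DIV 13 or 15 rat cortical cultures, recorded at 37 C after 40-min baseline.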

Assay [13] can be described thus: CCTE_Shafer_MEA_acute_per_network_burst_spike_number_mean: CCTE's Neural Acute Assay for Average Number of Spikes in a Network Burst, Shafer Lab (AID 2284019).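 On AC50: curve fitted for loss of signal so actives reduce spikes per network burst.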 An outline of the steps: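 Read-out is mean spike count per network burst, taken as percent change between a 40-min pre-exposure and a 40-min post-exposure recording per well. Rat primary cortical neurons on MEAs at 37 C, DIV 13 or 15; compounds at 0.03-40 uM.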

The nature of assay [14]: CCTE_Shafer_MEA_acute_per_network_burst_spike_number_std: CCTE's Neural Acute Assay for Standard Deviation of Number of Spikes in a Network Burst, Shafer Lab (AID 2284020).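 Further: fitted for decrease in spike-number SD versus DMSO so actives lower it.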 The gist of the method:
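Spontaneous network activity of primary rat cortical neurons is recorded extracellularly before and after a 40-min compound exposure (0.03-40 uM) at 37 C. The endpoint is the well's percent change in burst spike-number SD.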

Assay [15] is described as follows: CCTE_Shafer_MEA_acute_per_network_burst_electrodes_number_mean: CCTE's Neural Acute Assay for Mean Number of Electrodes in a Network Burst, Shafer Lab (AID 2284021).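 Further: curves fitted for decreases only so hits reduce electrodes per burst.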 An outline of the steps:
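Rat primary cortical neurons on 48-well MEAs, DIV 13 or 15, were treated at 0.03-40 uM. Spikes were detected at 8x rms noise and recorded at 37 C. The mean electrodes per network burst in a 40 min exposure recording was expressed as percent change from a 40 min baseline.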

A short description of assay [16]: CCTE_Shafer_MEA_acute_network_burst_percentage: CCTE's Neural Acute Assay for Percentage of Network Bursts, Shafer Lab (AID 2284022).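 Further: curves fitted for loss so actives lower network burst percentage.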 An outline of the steps: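 Rat primary cortical neuron networks on 48-well MEA plates, DIV 13 or 15, treated acutely with compound (0.03-40 uM, at least three wells). Percent of spikes within network bursts compared between 40-min recordings before and during exposure at 37 C, expressed as percent change.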

Assay [17] in a line: CCTE_Shafer_MEA_acute_cross_correlation_area: CCTE's Neural Acute Assay for Area of Cross Correlation, Shafer Lab (AID 2284024).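 Further: curves fitted for loss of cross-correlation area so actives lower synchrony.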 The gist of the method: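 Rat primary cortical neurons on 48-well MEA, DIV 13 or 15; compounds 0.03-40 uM. Baseline and post-exposure 40 min recordings at 37 C; percent change in area under pooled inter-electrode cross-correlation near zero lag, relative to DMSO.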

Assay [18] is described as follows: CCTE_Shafer_MEA_acute_cross_correlation_HWHM: CCTE's Neural Acute Assay for Cross Correlation at Half Width at Half Maximum, Shafer Lab (AID 2284026).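 Further: hits are a decrease in cross-correlogram half width relative to DMSO.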 An outline of the steps: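 Rat primary cortical neurons on 48-well MEA plates; 40-min baseline and 40-min post-exposure recordings at 37 C on DIV 13 or 15, compounds 0.03-40 uM. Spikes detected at 8x rms noise; percent change in cross-correlogram HWHM per well vs baseline.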

A short description of assay [19]: CCTE_Simmons_MITO_viability: CellTiter-Glo Viability Assessment for CCTE's HepG2 Seahorse XF Respirometric Screening Assay [post-hoc], Simmons Lab (AID 2284007; active means hit-call score of the fitted dose curve at least 0.9, where 1 is the maximum;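 on AC50: cells exposed to chemical for 90 min before the ATP read; actives lower ATP signal relative to DMSO baseline meaning reduced viability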). An outline of the steps: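 After the Seahorse oxygen-consumption sequence (basal, FCCP, rotenone/antimycin A; 72 min total), HepG2 viability was scored as ATP content by bioluminescence. Chemicals ran at seven concentrations up to 100 uM final for 90 min.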
A general note: In ATP-based viability assays light output follows the ATP content of the culture.

The nature of assay [20]: CCTE_Harrill_HTTr_CellCount_MCF7: CCTE's Cell Proliferation Assessment for the High-Throughput Transcriptomics (HTTr) Platform, Harrill Lab (AID 2284012; active means hit-call score of the fitted dose curve at least 0.9, where 1 is the maximum;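 further: cells exposed to compound for six hours; intended direction is loss of nuclei count meaning fewer cells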). An outline of the steps: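 Chemicals in eight-point dilution series are added to MCF-7 cells for six hours, nuclei are stained with Hoechst and imaged, and per-well nuclei counts are fitted in both directions relative to DMSO controls.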

In the case of `CCC(C)c1ccc(O)cc1` (centres undefined), the outcome in assay [1], in [2], in assay [5], in assay [6], in assay [7] and in [8] was inactive. Moreover, the molecule was classed as inactive in assay [12], in assay [13], in assay [15] and in assay [17]. Moreover, the AC50 in assay [3] was 20 µM (active); in assay [4], 20 µM (active); in [9] it was 32 µM (active); in [10], 30 µM (active); in [11], 29.6 µM (active); in assay [14] it was 30 µM (active). Also, the AC50 was 33.9 µM (active) in [16] and 30.5 µM (active) in [18].
Take `CC(C)N(Cc1ccccc1)C(=O)C(C)(C)C`: the result in assay [1], in [2], in assay [19], in assay [5] and in assay [6] was inactive.
For `CCCCCCCCn1sccc1=O`, the AC50 in assay [1] was 52 µM (active); in assay [19] it was 74.4 µM (active); in assay [6], 45.9 µM (active); in [20], 50 µM (active); in assay [8] it was 6.78 µM (active); in [11] it was 8.26 µM (active). For the same molecule, the AC50 is 3.28 µM (active) in assay [13]; 7.57 µM (active) in assay [14]; 6.8 µM (active) in [15]; 8.61 µM (active) in [16]; 11.5 µM (active) in assay [18]. The molecule was classed as inactive in [2], in [3], in assay [4], in [5], in assay [7] and in [9]. For the same molecule, the molecule was classed as inactive in assay [10], in [12] and in [17].
For `CCOC(=O)[C@]1(c2ccccc2)Oc2ccccc2[C@@H]1N`, in assay [1], the AC50 is 31.3 µM (active). Besides, the molecule was called inactive in [2], in [19], in assay [5] and in [6].
For `O=[N+]([O-])C(Br)(CO)CO`, the concentration at half-maximal activity (AC50) in assay [3] was 33.6 µM (active); in assay [4] it was 33.9 µM (active); in assay [8], 30.4 µM (active); in assay [9], 20 µM (active); in assay [11], 30.2 µM (active); in assay [15], 32 µM (active). Moreover, the AC50 in [16] is 35.8 µM (active). Besides, the result in [5], in [6], in [20], in assay [7], in assay [10] and in assay [12] was inactive. For the same molecule, the result in assay [13], in assay [14], in [17] and in [18] was inactive.
With `Cc1cccc(N)c1N`, the outcome in assay [5] and in [6] was inactive.
As to `CCC[CH2][Sn]([Cl])([CH2]CCC)[CH2]CCC`, the AC50 in [1] is 3.2 µM (active); in assay [19], 11.9 µM (active); in [3], 40.1 nM (active) and 70.2 nM (active); in assay [4] it was 40.3 nM (active) and 70.2 nM (active); in assay [5], 11.8 µM (active); in assay [6] it was 10.9 µM (active). Moreover, the AC50 in assay [20] was 17.2 µM (active); in [7] it was 40 nM (active) and 66.5 nM (active); in assay [8], 0.347 µM (active); in assay [9] it was 198 nM (active) and 150 nM (active); in [10], 0.382 µM (active); in assay [11] it was 221 nM (active) and 330 nM (active). Besides, the AC50 in assay [12] was 7.27 µM (active); in [14] it was 0.239 µM (active); in assay [15], 0.992 µM (active); in assay [16], 0.243 µM (active); in assay [17], 16.8 nM (active) and 54 nM (active); in assay [18] it was 0.463 µM (active). Moreover, the call in assay [2], in assay [8], in assay [10], in assay [12], in assay [13] and in assay [14] was inactive. Besides, the result in [15], in assay [16] and in assay [18] was inactive.
